Experimental data published in PubChem BioAssay AID1224921 (Broad Institute, 2016).
Hit rate of the full screen: of about 1,400 compounds, about 350 (25%) were called active. Inconclusive results (about 2%) are left out. The rule behind the calls is not given here. These entries were drawn from the full list. Entries with a potency or affinity are not part of this list.

test: inhibitors of Clostridioides difficile proliferation – 4-point retest, confirmation (AID 1224921); settings: Clostridioides difficile clinical isolate growth, OD600, 24 h, active compounds read low; at 30 µM unless noted;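 note: plate controls were DMSO wells for no effect and levofloxacin 16 µg/mL wells for full effect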

Max activity, inactive:
CCCC(=O)Nc1ccc2c(c1)OC[C@H](C)N(CCc1ccccc1)C[C@@H](C)[C@@H](OC)CN(C)C2=O -11.5% [at 0.5 µM]
C[C@@H]1CN([C@@H](C)CO)C(=O)Cc2cc(N(C)C)ccc2O[C@H]1CN(C)Cc1ccc(-c2ccccc2)cc1 20.5% [at 8 µM]
C#CCNC(=O)C1=C[C@H](c2cn(C(C)=O)c3ccccc23)C[C@H](OCc2ccc(CO)cc2)O1 -9.52% [at 0.5 µM]
O=C(N[C@H]1C=C[C@@H](CC(=O)N2CCOCC2)O[C@@H]1CO)c1cccc(F)c1 -5.96%
C[C@@H]1CCCCO[C@H](CN(C)CC2CC2)[C@H](C)CN([C@@H](C)CO)C(=O)c2cc(NC(=O)Nc3cccc4ccccc34)ccc2O1 13.7%
CCc1cnc(N2[C@H](CO)[C@H](c3ccc(C#CC(C)C)cc3)[C@@H]2C#N)s1 17% [at 1.95 µM]
CC(C)CC#Cc1ccc2c(c1)O[C@H](CN(C)Cc1cccnc1)[C@@H](C)CN([C@H](C)CO)S2(=O)=O 42.9%
CC(C)Cc1ccc(CN2CC[C@@H](NC(=O)c3ccccc3)C2)cc1 20.1% [at 8 µM]
C[C@H](CO)N1C[C@H](C)[C@@H](CN(C)C(=O)Nc2ccc(C(F)(F)F)cc2)Oc2c(NC(=O)c3ccc(-c4nccs4)cc3)cccc2C1=O 7.84%
CC(C)NC(=O)NCC[C@H]1CC[C@@H](NS(=O)(=O)c2ccc(Oc3ccccc3)cc2)[C@@H](CO)O1 13.9% [at 35 µM]
Cc1ccc(S(=O)(=O)N[C@H]2CC[C@H](CCNS(=O)(=O)Cc3ccccc3)O[C@H]2CO)cc1 -13.6% [at 7.5 µM]
O=S(=O)(NCC[C@H]1CC[C@H](NS(=O)(=O)c2ccccc2Cl)[C@H](CO)O1)c1ccc(Cl)cc1 10% [at 7.5 µM]
O=C(NCC[C@@H]1CC[C@H](NC(=O)Nc2cc(F)ccc2F)[C@H](CO)O1)Nc1ccc(Cl)cc1 -10.4% [at 0.5 µM]
CC(C)NC(=O)NCC[C@H]1CC[C@@H](NS(=O)(=O)c2ccc(Oc3ccccc3)cc2)[C@H](CO)O1 9.67%
O=C(C[C@@H]1CC[C@H](NC(=O)Nc2cc(F)ccc2F)[C@H](CO)O1)NCc1ccc2c(c1)OCO2 4.18% [at 8 µM]
CC(C)CC#Cc1ccc2c(c1)O[C@@H](CN(C)C(=O)c1ccccc1)[C@@H](C)CN([C@@H](C)CO)S2(=O)=O 35.1%
CC(=O)N(C)C[C@H]1Oc2ncc(-c3ccc(C#N)cc3)cc2C(=O)N([C@H](C)CO)C[C@H]1C -10.1% [at 1.95 µM]
CO[C@H]1CN(C)C(=O)c2cc(NS(=O)(=O)c3cccc(F)c3)ccc2OC[C@H](C)N(Cc2cc(F)ccc2F)C[C@H]1C 7.97%
CCC(=O)Nc1ccc2c(c1)C(=O)N(C)C[C@@H](OC)[C@@H](C)CN(C(=O)CN1CCOCC1)[C@H](C)CO2 18.1%
CCCN1C[C@H](C)[C@H](OC)CN(C)C(=O)c2cc(NC(=O)c3cccc(OC)c3)ccc2OC[C@@H]1C -8.29% [at 0.5 µM]
C[C@H](CO)N1C[C@H](C)[C@@H](CN(C)Cc2ccc3c(c2)OCO3)Oc2ccc(NC(=O)Nc3ccc4c(c3)OCO4)cc2C1=O -9.66% [at 8 µM]
C[C@H](CO)N1C[C@H](C)[C@@H](CN(C)S(=O)(=O)CC(F)(F)F)OCc2ccccc2-c2c(n(C)c3ccccc23)C1=O 24.2%
CC(C)CC#Cc1ccc2c(c1)O[C@@H](CN(C)Cc1ccncc1)[C@H](C)CN([C@H](C)CO)S2(=O)=O 18.2% [at 8 µM]
C[C@@H]1CN([C@@H](C)CO)S(=O)(=O)c2ccc(C#CCC3CCCC3)cc2O[C@H]1CN(C)C(=O)CC1CC1 -15.8% [at 1.95 µM]
O=C(C[C@H]1CC[C@H](NC(=O)CCN2CCCCC2)[C@H](CO)O1)Nc1nccs1 -18.1% [at 8 µM]
CCCNC(=O)N(C)C[C@H]1Oc2ncc(C#CCc3ccccc3)cc2C(=O)N([C@@H](C)CO)C[C@@H]1C 16.1%
COc1ccc(C#Cc2cnc3c(c2)C(=O)N([C@@H](C)CO)C[C@H](C)[C@@H](CN(C)CC2CCOCC2)O3)cc1 8.65% [at 8 µM]
C[C@@H]1CN([C@@H](C)CO)C(=O)c2cc(C#CC3CCCCC3)cnc2O[C@@H]1CN(C)Cc1cccnc1 58.9%
C[C@H](O)C#Cc1cnc2c(c1)C(=O)N([C@@H](C)CO)C[C@H](C)[C@H](CN(C)Cc1ccc(-c3ccccc3)cc1)O2 31.6%
CC(=O)N(C)C[C@@H]1Oc2ncc(C#Cc3ccc(F)cc3)cc2C(=O)N([C@@H](C)CO)C[C@H]1C 24.8%
C[C@@H]1CN([C@@H](C)CO)C(=O)c2cc(C#CC3CCCCC3)cnc2O[C@H]1CN(C)Cc1cccnc1 21.1%
CCCN1C[C@@H](C)[C@@H](OC)CN(C)C(=O)c2cc(NC(=O)c3cccc(F)c3)ccc2OC[C@H]1C -11.3% [at 1.95 µM]
CO[C@@H]1CN(C)C(=O)c2cc(NC(C)=O)ccc2OC[C@@H](C)N(C(=O)c2ccccn2)C[C@@H]1C -15.1% [at 8 µM]
C[C@H]1CN([C@@H](C)CO)C(=O)Cc2cc(NS(=O)(=O)c3cccs3)ccc2O[C@@H]1CN(C)Cc1ccc(Cl)c(Cl)c1 33.5% [at 8 µM]
COc1ccc(NC(=O)Nc2ccc3c(c2)[C@H]2C[C@H](CC(=O)N[C@@H](C)c4ccccc4)O[C@@H](CO)[C@H]2O3)cc1 -8.28% [at 2.1 µM]
Cc1ccccc1S(=O)(=O)N1[C@H](CO)[C@@H](c2ccc(C#CC3CC3)cc2)[C@@H]1C#N 34.7%
COc1ccccc1C#Cc1ccc([C@H]2[C@@H](C#N)N(C(=O)C3CC3)[C@H]2CO)cc1 22.1% [at 8 µM]
